Experimental data taken from ChEMBL document CHEMBL1961873, “Compounds: GSK PKIS; Assays: Nanosyn kinase panel” (2012).

Legend:
[1] = target: RAC-alpha serine/threonine-protein kinase (Homo sapiens) (UniProt P31749); settings: at 0.1 µM
[2] = target: RAC-alpha serine/threonine-protein kinase (Homo sapiens) (UniProt P31749); settings: at 1 µM
[3] = target: RAC-beta serine/threonine-protein kinase (Homo sapiens) (UniProt P31751); settings: at 0.1 µM
[4] = target: RAC-beta serine/threonine-protein kinase (Homo sapiens) (UniProt P31751); settings: at 1 µM
[5] = target: RAC-gamma serine/threonine-protein kinase (Homo sapiens) (UniProt Q9Y243); settings: at 0.1 µM
RAC-gamma serine/threonine-protein kinase (Homo sapiens), sequence (Q9Y243 whole entry): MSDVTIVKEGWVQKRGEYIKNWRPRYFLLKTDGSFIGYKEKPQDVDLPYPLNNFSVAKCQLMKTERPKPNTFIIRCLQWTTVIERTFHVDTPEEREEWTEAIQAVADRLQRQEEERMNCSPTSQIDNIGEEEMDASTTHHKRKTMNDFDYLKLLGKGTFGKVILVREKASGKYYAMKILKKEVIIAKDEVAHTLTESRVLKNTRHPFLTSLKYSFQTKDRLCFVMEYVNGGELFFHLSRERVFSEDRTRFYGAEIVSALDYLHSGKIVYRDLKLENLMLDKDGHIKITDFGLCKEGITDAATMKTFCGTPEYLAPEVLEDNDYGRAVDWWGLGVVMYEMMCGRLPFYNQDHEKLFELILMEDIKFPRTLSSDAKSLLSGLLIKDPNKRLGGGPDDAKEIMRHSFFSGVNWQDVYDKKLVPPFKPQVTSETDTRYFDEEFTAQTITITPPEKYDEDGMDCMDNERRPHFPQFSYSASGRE

[6] = target: RAC-gamma serine/threonine-protein kinase (Homo sapiens) (UniProt Q9Y243); settings: at 1 µM
[7] = target: G protein-coupled receptor kinase 6 (Homo sapiens) (UniProt P43250); settings: at 0.1 µM
G protein-coupled receptor kinase 6 (Homo sapiens), sequence (P43250 whole entry, looked up): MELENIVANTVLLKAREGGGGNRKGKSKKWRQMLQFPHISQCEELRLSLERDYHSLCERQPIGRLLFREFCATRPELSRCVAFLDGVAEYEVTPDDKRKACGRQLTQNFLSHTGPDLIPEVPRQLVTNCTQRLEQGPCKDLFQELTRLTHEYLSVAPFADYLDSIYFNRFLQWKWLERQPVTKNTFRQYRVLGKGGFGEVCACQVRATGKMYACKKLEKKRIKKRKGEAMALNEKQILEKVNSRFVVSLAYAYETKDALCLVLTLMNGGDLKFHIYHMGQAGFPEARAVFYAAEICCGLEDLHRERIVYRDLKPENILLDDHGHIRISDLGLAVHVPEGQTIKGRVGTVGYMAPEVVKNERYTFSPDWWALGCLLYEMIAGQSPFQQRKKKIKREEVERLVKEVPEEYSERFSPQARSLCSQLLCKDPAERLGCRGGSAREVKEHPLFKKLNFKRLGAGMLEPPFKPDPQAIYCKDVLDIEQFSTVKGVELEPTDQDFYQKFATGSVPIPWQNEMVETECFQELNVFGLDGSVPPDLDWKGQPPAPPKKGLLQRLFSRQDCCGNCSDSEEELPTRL

[8] = target: G protein-coupled receptor kinase 6 (Homo sapiens) (UniProt P43250); settings: at 1 µM
[9] = target: T1, Rhodopsin kinase GRK7 (Homo sapiens) (UniProt Q8WTQ7); settings: at 0.1 µM
T1 sequence (whole entry): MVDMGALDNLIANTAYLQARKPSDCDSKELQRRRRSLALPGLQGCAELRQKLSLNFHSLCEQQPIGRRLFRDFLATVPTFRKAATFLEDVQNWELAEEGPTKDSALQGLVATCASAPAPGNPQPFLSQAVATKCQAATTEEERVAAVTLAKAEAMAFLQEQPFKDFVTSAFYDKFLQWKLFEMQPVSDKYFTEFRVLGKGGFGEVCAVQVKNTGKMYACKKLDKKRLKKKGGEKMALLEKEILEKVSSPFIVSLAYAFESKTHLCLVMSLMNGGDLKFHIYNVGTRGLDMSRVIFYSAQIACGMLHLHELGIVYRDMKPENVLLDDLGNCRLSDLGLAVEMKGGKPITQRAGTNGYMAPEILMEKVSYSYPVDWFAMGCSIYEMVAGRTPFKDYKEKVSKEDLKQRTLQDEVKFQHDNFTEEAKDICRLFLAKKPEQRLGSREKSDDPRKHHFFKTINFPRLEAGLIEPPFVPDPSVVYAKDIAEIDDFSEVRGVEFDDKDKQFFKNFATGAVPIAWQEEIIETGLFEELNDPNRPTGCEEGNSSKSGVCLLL

[10] = target: T1, Rhodopsin kinase GRK7 (Homo sapiens); settings: at 1 µM
[11] = target: Serine/threonine-protein kinase MRCK alpha (Homo sapiens) (UniProt Q5VT25); settings: at 0.1 µM
[12] = target: Serine/threonine-protein kinase MRCK alpha (Homo sapiens) (UniProt Q5VT25); settings: at 1 µM
[13] = target: Serine/threonine-protein kinase MRCK beta (Homo sapiens) (UniProt Q9Y5S2); settings: at 0.1 µM
Serine/threonine-protein kinase MRCK beta (Homo sapiens), sequence (Q9Y5S2 whole entry): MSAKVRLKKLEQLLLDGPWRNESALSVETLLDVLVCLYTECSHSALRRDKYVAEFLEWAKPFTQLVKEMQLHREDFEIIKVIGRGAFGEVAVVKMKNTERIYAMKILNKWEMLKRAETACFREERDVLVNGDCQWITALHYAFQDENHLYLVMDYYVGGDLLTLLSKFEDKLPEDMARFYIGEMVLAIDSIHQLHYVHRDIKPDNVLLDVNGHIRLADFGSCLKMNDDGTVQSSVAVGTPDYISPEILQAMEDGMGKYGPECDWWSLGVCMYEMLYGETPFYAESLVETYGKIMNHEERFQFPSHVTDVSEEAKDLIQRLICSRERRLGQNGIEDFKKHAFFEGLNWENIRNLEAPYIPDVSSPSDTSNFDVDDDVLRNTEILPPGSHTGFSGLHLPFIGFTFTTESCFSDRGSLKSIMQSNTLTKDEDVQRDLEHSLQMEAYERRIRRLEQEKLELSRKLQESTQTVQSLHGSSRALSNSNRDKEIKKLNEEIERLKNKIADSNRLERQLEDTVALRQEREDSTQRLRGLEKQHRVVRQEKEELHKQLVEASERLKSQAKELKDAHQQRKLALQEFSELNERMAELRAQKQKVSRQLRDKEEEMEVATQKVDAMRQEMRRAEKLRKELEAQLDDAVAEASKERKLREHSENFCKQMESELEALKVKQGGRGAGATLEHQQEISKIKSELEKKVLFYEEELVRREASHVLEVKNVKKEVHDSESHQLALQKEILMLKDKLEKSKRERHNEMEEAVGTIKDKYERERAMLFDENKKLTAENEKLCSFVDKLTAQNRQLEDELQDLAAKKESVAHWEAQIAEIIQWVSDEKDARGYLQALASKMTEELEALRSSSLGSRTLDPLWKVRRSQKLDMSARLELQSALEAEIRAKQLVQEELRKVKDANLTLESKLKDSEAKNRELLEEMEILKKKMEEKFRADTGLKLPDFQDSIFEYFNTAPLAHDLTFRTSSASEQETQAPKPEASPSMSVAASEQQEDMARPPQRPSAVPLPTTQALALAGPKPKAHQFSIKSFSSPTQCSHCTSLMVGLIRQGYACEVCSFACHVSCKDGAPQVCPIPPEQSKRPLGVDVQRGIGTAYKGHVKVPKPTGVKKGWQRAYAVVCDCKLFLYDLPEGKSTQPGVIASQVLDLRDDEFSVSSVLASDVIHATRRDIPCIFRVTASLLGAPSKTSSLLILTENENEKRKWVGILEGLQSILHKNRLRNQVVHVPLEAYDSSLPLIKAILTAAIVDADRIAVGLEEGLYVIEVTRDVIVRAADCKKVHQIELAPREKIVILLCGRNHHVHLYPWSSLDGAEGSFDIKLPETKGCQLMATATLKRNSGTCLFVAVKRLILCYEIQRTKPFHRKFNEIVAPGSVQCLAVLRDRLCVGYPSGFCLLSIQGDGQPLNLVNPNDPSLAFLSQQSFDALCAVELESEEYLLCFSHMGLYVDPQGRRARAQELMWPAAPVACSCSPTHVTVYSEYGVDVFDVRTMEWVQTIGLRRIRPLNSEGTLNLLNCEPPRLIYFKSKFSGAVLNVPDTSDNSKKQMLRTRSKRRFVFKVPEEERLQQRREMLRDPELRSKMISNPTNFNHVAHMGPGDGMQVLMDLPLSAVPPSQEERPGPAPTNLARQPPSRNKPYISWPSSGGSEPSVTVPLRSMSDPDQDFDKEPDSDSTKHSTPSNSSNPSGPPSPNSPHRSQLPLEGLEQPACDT

[14] = target: Serine/threonine-protein kinase MRCK beta (Homo sapiens) (UniProt Q9Y5S2); settings: at 1 µM
[15] = target: Ribosomal protein S6 kinase alpha-5 (Homo sapiens) (UniProt O75582); settings: at 0.1 µM
[16] = target: Ribosomal protein S6 kinase alpha-5 (Homo sapiens) (UniProt O75582); settings: at 1 µM
[17] = target: Ribosomal protein S6 kinase alpha-4 (Homo sapiens) (UniProt O75676); settings: at 0.1 µM
Ribosomal protein S6 kinase alpha-4 (Homo sapiens), sequence (O75676 whole entry, looked up): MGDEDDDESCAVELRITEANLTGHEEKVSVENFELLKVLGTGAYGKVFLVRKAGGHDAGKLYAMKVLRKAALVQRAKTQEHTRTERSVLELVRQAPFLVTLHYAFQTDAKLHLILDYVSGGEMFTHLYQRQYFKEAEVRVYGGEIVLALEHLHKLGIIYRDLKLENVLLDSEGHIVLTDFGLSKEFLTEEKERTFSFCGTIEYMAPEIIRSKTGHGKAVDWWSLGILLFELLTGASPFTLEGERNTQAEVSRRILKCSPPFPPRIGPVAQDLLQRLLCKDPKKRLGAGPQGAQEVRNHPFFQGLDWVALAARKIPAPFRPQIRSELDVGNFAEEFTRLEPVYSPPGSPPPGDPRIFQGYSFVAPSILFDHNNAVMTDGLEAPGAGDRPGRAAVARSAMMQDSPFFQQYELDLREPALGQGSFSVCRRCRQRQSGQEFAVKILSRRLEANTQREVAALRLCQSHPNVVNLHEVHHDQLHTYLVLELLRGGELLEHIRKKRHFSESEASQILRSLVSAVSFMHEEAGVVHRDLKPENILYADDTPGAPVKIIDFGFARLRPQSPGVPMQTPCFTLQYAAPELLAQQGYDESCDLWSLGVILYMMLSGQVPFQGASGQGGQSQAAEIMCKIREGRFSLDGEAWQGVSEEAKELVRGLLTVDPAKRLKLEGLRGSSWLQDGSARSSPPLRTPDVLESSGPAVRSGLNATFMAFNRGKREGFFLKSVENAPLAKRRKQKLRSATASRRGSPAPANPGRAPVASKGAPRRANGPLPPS

[18] = target: Ribosomal protein S6 kinase alpha-4 (Homo sapiens) (UniProt O75676); settings: at 1 µM
[19] = target: Ribosomal protein S6 kinase beta-1 (Homo sapiens) (UniProt P23443); settings: at 0.1 µM
Ribosomal protein S6 kinase beta-1 (Homo sapiens), sequence (P23443 whole entry, looked up): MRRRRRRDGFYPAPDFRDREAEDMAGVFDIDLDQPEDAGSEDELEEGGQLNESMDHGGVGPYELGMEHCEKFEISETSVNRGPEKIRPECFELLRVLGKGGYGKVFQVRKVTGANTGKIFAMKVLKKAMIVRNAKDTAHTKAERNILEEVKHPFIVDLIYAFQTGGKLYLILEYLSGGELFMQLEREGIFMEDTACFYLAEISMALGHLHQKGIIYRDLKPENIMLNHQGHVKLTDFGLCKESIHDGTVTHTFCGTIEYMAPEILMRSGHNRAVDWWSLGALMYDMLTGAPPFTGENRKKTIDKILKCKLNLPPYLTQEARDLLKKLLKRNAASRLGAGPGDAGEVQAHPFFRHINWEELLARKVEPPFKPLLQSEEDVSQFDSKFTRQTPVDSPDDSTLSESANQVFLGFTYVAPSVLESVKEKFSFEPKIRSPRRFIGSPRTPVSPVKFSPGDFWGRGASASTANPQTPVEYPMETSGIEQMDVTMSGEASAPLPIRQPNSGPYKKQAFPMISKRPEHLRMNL

[20] = target: Ribosomal protein S6 kinase beta-1 (Homo sapiens) (UniProt P23443); settings: at 1 µM

RAC-beta serine/threonine-protein kinase (Homo sapiens), sequence (P31751 whole entry): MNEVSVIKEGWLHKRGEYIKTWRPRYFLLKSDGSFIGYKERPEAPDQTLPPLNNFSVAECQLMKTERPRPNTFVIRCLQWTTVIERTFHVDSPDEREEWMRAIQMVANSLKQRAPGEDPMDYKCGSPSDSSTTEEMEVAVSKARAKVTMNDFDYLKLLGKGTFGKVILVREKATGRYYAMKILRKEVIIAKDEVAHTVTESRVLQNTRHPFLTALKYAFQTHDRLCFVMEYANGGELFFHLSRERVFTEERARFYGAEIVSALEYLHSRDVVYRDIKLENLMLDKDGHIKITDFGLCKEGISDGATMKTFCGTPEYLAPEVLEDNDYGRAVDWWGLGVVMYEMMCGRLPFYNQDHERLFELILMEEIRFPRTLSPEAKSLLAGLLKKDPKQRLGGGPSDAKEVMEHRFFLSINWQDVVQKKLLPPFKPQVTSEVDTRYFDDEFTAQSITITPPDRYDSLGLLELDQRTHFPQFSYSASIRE
RAC-alpha serine/threonine-protein kinase (Homo sapiens), sequence (P31749 whole entry): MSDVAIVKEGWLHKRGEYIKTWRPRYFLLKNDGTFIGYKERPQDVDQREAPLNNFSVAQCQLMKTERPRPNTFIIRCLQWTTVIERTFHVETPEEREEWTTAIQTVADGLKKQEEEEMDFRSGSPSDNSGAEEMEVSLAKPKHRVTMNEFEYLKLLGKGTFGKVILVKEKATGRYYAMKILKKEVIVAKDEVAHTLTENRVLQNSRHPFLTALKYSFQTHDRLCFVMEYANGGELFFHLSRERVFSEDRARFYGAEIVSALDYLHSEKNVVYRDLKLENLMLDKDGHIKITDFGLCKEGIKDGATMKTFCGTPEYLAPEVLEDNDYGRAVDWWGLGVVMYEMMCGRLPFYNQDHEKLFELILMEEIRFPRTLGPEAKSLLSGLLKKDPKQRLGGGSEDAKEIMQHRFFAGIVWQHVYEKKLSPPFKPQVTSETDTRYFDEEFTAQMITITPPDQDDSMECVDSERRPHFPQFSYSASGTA

SMILES	inhibition [1] [%]	inhibition [2] [%]	inhibition [3] [%]	inhibition [4] [%]	inhibition [5] [%]	inhibition [6] [%]	inhibition [7] [%]	inhibition [8] [%]	inhibition [9] [%]	inhibition [10] [%]	inhibition [11] [%]	inhibition [12] [%]	inhibition [13] [%]	inhibition [14] [%]	inhibition [15] [%]	inhibition [16] [%]	inhibition [17] [%]	inhibition [18] [%]	inhibition [19] [%]	inhibition [20] [%]
CCc1cccc(CC)c1/C=C/c1cncc(C(=O)NC)c1	0.7	0.8	2.06	1.3	2.25	1.32	-2.11	-0.96	1.2	-8.54	0.02	0.07	0.83	1.46	3.05	2.79	0.51	2.52	1.3	0.41
NC(=O)c1ccc(Oc2nccc(-c3c(-c4ccc(F)cc4)ncn3C3CCNCC3)n2)cc1	1.54	3.25	2.45	1.86	3.04	7.31	4.21	7.44	-1.91	2.41	5.74	5.95	1.2	2.3	-2.57	-1.95	3.42	5.79	3.21	5.34
C/C(Nc1ccc(S(N)(=O)=O)cc1)=C1/C(=O)Nc2ccccc21	-0.64	-1.45	-3.63	-0.17	-2.53	-0.18	-0.76	9.44	-7.29	2.76	-0.23	0.16	0.47	3.4	0	8.47	1.38	17.7	-1.96	2.17
C[C@@H](Oc1cc(-n2cnc3ccc(OC4CCN(C)CC4)cc32)sc1C(N)=O)c1ccccc1Cl	-2.97	-3.84	-4.17	-2.31	-2.91	-1.57	4.79	6.21	10.7	3.62	0.03	5.65	0.19	2.98	2.31	1.66	2.84	5.67	1.64	5.01
COc1cc2ncn(-c3cc(OCc4ccccc4C(F)(F)F)c(C(C)=O)s3)c2cc1OC	0.53	1.82	0.85	1.16	0.29	1.31	-0.96	0.01	4.7	1.62	-2.12	1.84	0.33	0.86	1.02	-0.03	1.45	3.01	0.79	0.12
CCc1nccc2c1nc(-c1nonc1N)n2CC	-0.45	0.43	0.34	1.71	0.28	0.55	-0.76	-2.13	-2.75	2.78	0.8	1.36	0.74	3.39	6.51	37.7	2.18	19.5	10.5	49.6
COc1cc2ncn(-c3cc(OCc4cccs4)c(C(N)=O)s3)c2cc1OC	-2.85	-1.83	-1.63	-2.73	-3.06	-3.04	4.35	17.9	5.59	13	2.82	7.52	1.67	1.38	2.22	5.4	4.25	8	1.35	3.91
NC(=O)Cc1ccccc1Oc1nccc(-c2c(-c3ccc(F)cc3)ncn2C2CCNCC2)n1	0.16	0.12	1.23	0.29	0.15	1.21	-1.33	-0.72	1	1.09	0.16	-0.52	-0.05	1.05	2.22	1.53	-1.39	1.64	0.73	1.27
Cc1ccc(NC(=O)c2ccoc2)cc1-c1ccc(C(=O)NCC2CC2)cc1	0.37	0.55	0.88	1.23	0.72	1.87	-0.54	1.27	3.35	-1.36	-2.51	-2.81	-0.56	-1.77	0.76	-1.39	1.78	-0.44	-0.57	-1.48
COc1cc(C)c(N(C)C(=O)CN(C)C)cc1Nc1nc(Nc2cccc(F)c2C(N)=O)c2cc[nH]c2n1	-1.91	-1.8	-3.1	-2.1	-2.47	-1.39	3.68	17.8	-0.46	-6.16	0.58	0.78	1.08	1.21	1.09	0.49	1.07	2.79	2.18	1.42
CN(c1ccc(NC(=O)Nc2c(Cl)cccc2Cl)cc1)c1ccnc(Nc2cccc(CS(C)(=O)=O)c2)n1	0.48	1.09	0.5	2.1	3.21	-0.15	3.24	3.8	3.79	1.55	1.56	2.97	0.43	0.92	2.92	4.25	2.24	4.1	-1.3	2.4
Fc1ccc(-c2nc3n(c2-c2ccncc2)CCS3)cc1	-2.42	-2.29	-1.68	-1.83	-1.74	-2.44	2.79	-0.16	2.77	5.18	0.18	2.85	1.28	3.22	2.74	3.92	1.65	5.1	2.08	2.54
COc1cc(Nc2ncc(-c3ccccc3)o2)cc(OC)c1OC	-1.72	-1.61	-2.18	-1.88	-1.76	1.14	-1.02	-0.02	3.87	-9.33	2.53	3.73	0.08	0.86	0.23	0.82	-1.71	0.02	-0.45	3.55
